The list is not random: actives were taken first. Their share in the collection is about 4.1%.
VHR inh abs: inhibitors of human VHR1 phosphatase (DUSP3) | P51452 | 0.52% of 290,000 active | inhibition, % at 13.3 µM | recombinant VHR phosphatase, pNPP absorbance; in the data active = inhibition above about 50%
BoNT A protease: inhibitors of Botulinum neurotoxin A light chain protease; inhibition, % at 10 µM; AID 588499; multiplex microsphere protease substrate cleavage, flow cytometry; 0.17% of 360,000 active; note: plate controls were buffer without enzyme for full effect and enzyme alone for no effect
Bead autofluor: flagged as autofluorescent in microsphere protease counterscreen; compound autofluorescence counterscreen, microsphere flow cytometry; active compounds read high; AID 624483; fluorescence intensity (no concentration beside the values); 3.1% of 360,000 active; in the data active = fluorescence intensity above about 16000; inconclusive = no clear call, values can overlap the other calls
Anthrax LF prot: anthrax lethal factor protease inhibition; P15917; multiplex microsphere protease cleavage assay, LF; inhibition, % at 10 µM; 0.12% of 360,000 active; note: plate controls were buffer without enzyme for full effect and enzyme alone for no effect
Target sequence (P15917 whole entry, looked up): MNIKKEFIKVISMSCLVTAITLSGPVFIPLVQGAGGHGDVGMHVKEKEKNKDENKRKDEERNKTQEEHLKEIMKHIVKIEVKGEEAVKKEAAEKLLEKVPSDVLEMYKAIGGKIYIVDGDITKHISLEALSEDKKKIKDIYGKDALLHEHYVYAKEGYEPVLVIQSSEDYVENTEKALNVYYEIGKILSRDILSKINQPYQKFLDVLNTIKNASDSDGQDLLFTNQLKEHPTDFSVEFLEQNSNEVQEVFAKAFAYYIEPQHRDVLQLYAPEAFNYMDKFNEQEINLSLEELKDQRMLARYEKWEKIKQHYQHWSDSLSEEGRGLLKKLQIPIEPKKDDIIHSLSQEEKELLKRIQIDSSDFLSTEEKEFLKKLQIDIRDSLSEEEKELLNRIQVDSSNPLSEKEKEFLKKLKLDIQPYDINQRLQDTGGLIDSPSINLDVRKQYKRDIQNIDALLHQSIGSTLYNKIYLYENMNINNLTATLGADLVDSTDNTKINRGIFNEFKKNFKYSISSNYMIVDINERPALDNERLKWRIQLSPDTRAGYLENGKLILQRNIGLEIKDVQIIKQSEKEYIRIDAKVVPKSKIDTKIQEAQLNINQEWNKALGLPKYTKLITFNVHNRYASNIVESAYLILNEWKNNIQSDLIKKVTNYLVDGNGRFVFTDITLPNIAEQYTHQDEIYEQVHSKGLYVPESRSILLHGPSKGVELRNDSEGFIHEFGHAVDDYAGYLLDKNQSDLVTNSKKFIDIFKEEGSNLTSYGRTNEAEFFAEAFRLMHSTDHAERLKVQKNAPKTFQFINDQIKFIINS
MazEF act: increases E. coli MazEF RNase cleavage of RNA. FAM/BHQ RNA-DNA oligo cleavage fluorescence, 5 h. AID 504720. P0AE70. 0.32% of 350,000 active. activation, % at 20 µM; in the data active = activation above about 50%
BoNT F protease: BoNT F light chain protease inhibition | Multiplex microsphere protease cleavage assay, flow cytometry | inhibition, % at 10 µM | 0.22% of 360,000 active | AID 588497; in the data active = inhibition above about 35%, passing the limit was not always enough; inconclusive = no clear call, values can overlap the other calls; note: plate controls were buffer without enzyme for full effect and enzyme alone for no effect
Numbers without * were called inactive. Cut-off read from the data, not from the text of the source, unless noted: active = inhibition above about 30%; inconclusive = no clear call, values can overlap the other calls; inactive = below that.

What do the screens show for `O=C(c1cccc(Br)c1)N1CCCC1`?
VHR inh abs: 12; BoNT A protease: inconclusive; Bead autofluor: 23116*; Anthrax LF prot: 0; MazEF act: 5; BoNT F protease: 1

Results for O=C1OCCN1N1CCOC1=O ?
BoNT A protease: 0; Bead autofluor: 4160; Anthrax LF prot: -5; MazEF act: 7; BoNT F protease: -8

What do the screens show for `COc1ccccc1C(=O)Oc1ccc2c(c1)O/C(=C\c1ccncc1)C2=O`?
VHR inh abs: -2; BoNT A protease: 2; Bead autofluor: 2024; Anthrax LF prot: -2; MazEF act: 206*; BoNT F protease: 7

How did C=CCSc1nnc(-c2cc(Br)ccc2N)c(=O)[nH]1 do in these assays?
VHR inh abs: 44; BoNT A protease: 2; Bead autofluor: 4053; Anthrax LF prot: -4; MazEF act: 5; BoNT F protease: -2

What do the screens show for `O=C(CSc1nnc(-c2cc3ccccc3cc2O)n1Cc1ccco1)N1CCc2ccccc2C1`?
VHR inh abs: 22; BoNT A protease: 0; Bead autofluor: 11125; Anthrax LF prot: -1; MazEF act: -3; BoNT F protease: -7

How did O=S(=O)(c1ccc(F)cc1)N1CCN(c2ccc(-c3ccccc3)nn2)CC1 do in these assays?
VHR inh abs: 37; BoNT A protease: 1; Bead autofluor: 4132; Anthrax LF prot: -8; MazEF act: 63*; BoNT F protease: 4

Results for CCOC(=O)Cn1nnnc1CN(Cc1cccs1)Cc1cc2cc(C)ccc2[nH]c1=O ?
VHR inh abs: 35; BoNT A protease: 16; Bead autofluor: 16529*; Anthrax LF prot: -15; MazEF act: 3; BoNT F protease: 19

How did O=C(NCc1nnc2c(C(F)(F)F)cc(Cl)cn12)c1cccnc1 do in these assays?
VHR inh abs: 10; BoNT A protease: -3; Bead autofluor: 5738; Anthrax LF prot: 3; MazEF act: 3; BoNT F protease: -3

Results for NC(=S)N1N=C(c2ccccc2)CC1=O ?
BoNT A protease: 0; Bead autofluor: 2926; Anthrax LF prot: -14; MazEF act: 3; BoNT F protease: 11

Results for C=C(C)COc1ccc2c(C)c(CCC(=O)N3C[C@H]4C[C@@H](C3)c3cccc(=O)n3C4)c(=O)oc2c1 ?
VHR inh abs: 20; BoNT A protease: 0; Bead autofluor: 3941; Anthrax LF prot: -10; MazEF act: 4; BoNT F protease: -5

Results for COc1ccc(CCCNC(=O)C2Cc3c(-c4cccc(NC(C)=O)c4)ccnc3O2)cc1 (stereo not drawn) ?
BoNT A protease: 0; Bead autofluor: 3982; Anthrax LF prot: -4; BoNT F protease: -2

How did CS(=O)(=O)Nc1ccc(C(=O)N2CCN(c3ccccc3)CC2)cc1 do in these assays?
VHR inh abs: -11; BoNT A protease: 2; Bead autofluor: 22316*; Anthrax LF prot: -6; MazEF act: 8; BoNT F protease: 5

Results for COc1cc2[nH]cc(C(=O)NCCc3ccccc3)c(=O)c2cc1OC ?
VHR inh abs: -18; BoNT A protease: -2; Bead autofluor: 17186*; Anthrax LF prot: -6; MazEF act: -5; BoNT F protease: -2

What do the screens show for `Nc1nonc1-c1noc(-c2ccccc2)n1`?
VHR inh abs: 31; BoNT A protease: 6; Bead autofluor: 20869*; Anthrax LF prot: 0; MazEF act: -5; BoNT F protease: 8

What do the screens show for `CNC(=O)C12CCC(C)(c3nc4cc(C)c(C)cc4nc31)C2(C)C` (stereo not drawn)?
VHR inh abs: 12; BoNT A protease: 2; Bead autofluor: 23268*; Anthrax LF prot: 2; MazEF act: 11; BoNT F protease: 0

Results for CCC1CCCCN1C(=O)c1cc(-c2ccc(Cl)c(Cl)c2)on1 (stereo not drawn) ?
VHR inh abs: 4; BoNT A protease: inconclusive; Bead autofluor: 25388*; Anthrax LF prot: -4; MazEF act: -10; BoNT F protease: -7

How did COC(=O)c1ccc(CC(C(=O)c2ccccc2)N(C)C)cc1 (stereo not drawn) do in these assays?
VHR inh abs: -6; BoNT A protease: -3; Bead autofluor: 4147; Anthrax LF prot: 5; MazEF act: 53*; BoNT F protease: -16

How did COc1ccccc1NC(=O)C1CCCCN1S(=O)(=O)c1ccc(F)cc1 (stereo not drawn) do in these assays?
VHR inh abs: 0; BoNT A protease: 1; Bead autofluor: 16434*; Anthrax LF prot: -2; MazEF act: -5; BoNT F protease: 3

Results for CCCn1c(=O)c(C(=O)Nc2ncccc2C)c(O)c2ccccc21 ?
VHR inh abs: -3; BoNT A protease: 0; Bead autofluor: 3926; Anthrax LF prot: -4; MazEF act: 11; BoNT F protease: 1

Results for Cn1c(=O)c(N)c2c3c(c(Br)ccc31)C(=O)c1ccccc1-2 ?
VHR inh abs: 12; BoNT A protease: 38*; Bead autofluor: 3760; Anthrax LF prot: 19; MazEF act: inactive; BoNT F protease: -1

Results for O=C(O)c1ccc(/C=N/N2CCN(Cc3cccc4ccccc34)CC2)cc1 ?
VHR inh abs: 6; BoNT A protease: -2; Bead autofluor: 5030; Anthrax LF prot: 2; MazEF act: -4; BoNT F protease: -5

What do the screens show for `COc1cccc(-c2nnc3sc(-c4cccs4)nn23)c1`?
VHR inh abs: -17; BoNT A protease: 0; Bead autofluor: 8351; Anthrax LF prot: 4; MazEF act: 26; BoNT F protease: -8

How did CCCCSc1nnc(-c2cc(Br)ccc2N)c(=O)[nH]1 do in these assays?
VHR inh abs: 6; BoNT A protease: inconclusive; Bead autofluor: 20791*; Anthrax LF prot: -3; MazEF act: -3; BoNT F protease: 1

Results for Cc1occc1C(=O)N/N=C/c1c[nH]c2ccccc12 ?
VHR inh abs: 36; BoNT A protease: -1; Bead autofluor: 22938*; Anthrax LF prot: -8; MazEF act: 2; BoNT F protease: -5

Results for O=C(c1cccc(C(F)(F)F)c1)N1CCCCCC1 ?
VHR inh abs: 10; BoNT A protease: 0; Bead autofluor: 11586; Anthrax LF prot: 0; MazEF act: 7; BoNT F protease: -16

How did COC(=O)c1sccc1NC(=O)COc1ccc(F)cc1Cl do in these assays?
VHR inh abs: 57*; BoNT A protease: -1; Bead autofluor: 3466; Anthrax LF prot: -3; MazEF act: -4; BoNT F protease: -3

Results for CCOc1ccc(NC(=O)c2nnn(CC(=O)Nc3ccccc3OC)c2N)cc1 ?
VHR inh abs: 19; BoNT A protease: 1; Bead autofluor: 4588; Anthrax LF prot: 0; MazEF act: -1; BoNT F protease: 36*

What do the screens show for `CC1CCCCN1C/C=C/c1ccccc1[N+](=O)[O-]` (stereo not drawn)?
VHR inh abs: 22; BoNT A protease: -3; Bead autofluor: 23342*; Anthrax LF prot: 0; MazEF act: -1; BoNT F protease: -1

High-throughput results deposited in PubChem BioAssay by several laboratories.
